Measured values as given in PubChem BioAssay AID1626 (SRMLSC, 2009).
Values joined by “and” are separate entries in the source; they are usually repeats but may differ in a detail not shown here. Equal values may be shown once. About 2,000 (0.91%) of roughly 220,000 compounds were called active. About 2% were inconclusive and are not listed. The list is a sample of the results. Potency and affinity values are given separately. Unmarked numbers belong to inactive results. Cut-off read from the data, not from the text of the source: inconclusive = inhibition above about 80% without an active follow-up result; inactive = below that; test concentration not stated here.

assay: M. tuberculosis H37Rv growth inhibitors, H37Rv strain (AID 1626); conditions: stronger effect = higher value, concentration not given here;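 note: bacteria incubated seven days before Alamar blue readout; 0% = bacteria only wells and 100% = bacteria with antibiotic wells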

SMILES	inhibition
CSCCNC(=O)c1cccc(Cl)c1	3.62%
Cn1c(=O)c2c(nc(CN3CCOCC3)n2CC(=O)c2ccccc2)n(C)c1=O	-10.9%
CN1CCN(c2ncnc3c2c(-c2ccccc2)cn3-c2ccc(F)cc2)CC1	5.53%
Cc1scc(C(=O)N/N=C/c2ccc(OCC(C)C)cc2)c1C	6.9%
COc1ccc(/C=C/c2ccncc2)cc1	-1.37%
Cc1ccc(-c2cc(-c3ccc(C)cc3)[n+](C)o2)cc1	-0.95%
COc1cccc(NC(=O)Cn2c(CCC(=O)O)ccc2-c2cccs2)c1	-0.82%
Cc1ccccc1NC(=O)c1ccc(CSc2ncccn2)cc1	5.28%
CS(=O)(=O)c1ccc(C(=O)NCc2ccc(F)cc2)cc1	-6.92%
CCn1cc(CNC(=O)c2cccc([N+](=O)[O-])c2)cn1	-9.32%
CCn1cc(CNC(=O)c2ccc(C)s2)cn1	-1.4%
O=C(NCc1ccc(F)cc1)c1ccc(N2CCc3ccccc32)c([N+](=O)[O-])c1	13.9%
CCOc1ccc(NC(=O)N2CCN(S(C)(=O)=O)CC2)cc1	-3.68%
COc1ccc(-n2cnc3c(sc4nccc(N(C)C)c43)c2=O)cc1	10.5%
COc1ccc(C=C2C(=O)OC(C)(C)OC2=O)cc1OC	-16.1%
CN(C)c1ccc(C=C2C(=O)OC(C)(C)OC2=O)cc1	-0.63%
COC(=O)CN(c1ccccc1)S(=O)(=O)c1cc(Br)ccc1OC	5.26%
CCOC(=O)Cc1csc(NC(=O)c2ccc(C)cc2)n1	-1.68%
CCOC(=O)Cc1csc(NC(=O)c2cc3c(s2)CCCC3)n1	6.6%
CSc1ccc(/C=C/C(=O)Nc2ccccc2)cc1	33.9%
CSc1ccc(/C=C/C(=O)c2ccc(NC(=O)C(C)C)cc2)cc1	75.2%
CCOc1ccc(C(=O)/C=C/c2ccc(SC)cc2)cc1	-1.12%
CCOC(=O)Nc1ccc(C(=O)/C=C/c2ccccc2)cc1	10.2%
Cc1ccc(/C=C/C(=O)c2ccc(O)cc2)cc1	11.5%
COc1ccccc1/C=C/C(=O)c1ccc(NC(C)=O)cc1	94.1%

SMILES	inhibition
O=C(Nc1nnc(CC2=CCCCC2)s1)Nc1ccccc1F	-2.47%
Cc1nnc2c3ccccc3c(-c3ccccc3)nn12	5.99%
CCCC(=O)c1c[nH]c(C(=O)NCc2ccco2)c1	-9.43%
Cc1ccc(Cn2cc(/C=N/NC(=O)Cc3nnc(NC(=O)c4ccc(C)cc4)s3)c3ccccc32)cc1	7.8%
O=C(CCNC(=O)c1ccco1)NCc1ccccc1	0.15%
COc1ccc(CCNc2nc(N3CCOCC3)nc(N3CCOCC3)n2)cc1OC	8.14%
COc1ccc(N2CCN(c3nc(NCCc4ccc(OC)c(OC)c4)nc(OC)n3)CC2)cc1	34.2%
CC(C)CCN1CCN(Cc2ccc(C#CC(C)(C)O)s2)CC1CCO (centres undefined)	9.71%
CC(=O)c1ccc(-c2ccc(C(=O)N3CCCc4ccccc43)o2)cc1	17.9%
CSc1sc(-c2ccnc(=S)[nH]2)c(-c2ccccc2)c1C#N	-4.19%
COc1ccccc1NC(=O)CSCc1nc2ccccc2[nH]1	-0.98%
CCOC(=O)N1CCN(CCC(=O)Nc2cccc(Br)c2)CC1	-0.92% and -12.2%
Cc1ccc(C(=O)NCc2ccccc2)cc1Br	-8.73%
O=C(CSCc1nc2ccccc2[nH]1)Nc1ccccc1	0.99%
CCOC(=O)N1CCN(CCC(=O)Nc2ccc(Br)cc2)CC1	-16.8%
Cc1ccc(NC(=O)CNCc2ccccc2)c(Br)c1	-0.29%
O=C(CNCc1ccccc1)Nc1ccc(F)cc1	-5.31%
COC(=O)Nc1ccc(Oc2ccccc2)cc1	-4.37%
CCc1cccc(NC(=S)N(CCCN2CCOCC2)C(C)c2cc3cccc(OC)c3o2)c1 (centres undefined)	-11.9%
COc1ccc(CNC(=O)CCSCc2cccc(Cl)c2)c(OC)c1	-4.73%
O=C(Nc1nc(-c2ccc(S(=O)(=O)N3CCCC3)cc2)cs1)c1ccco1	7.57%
COCCOCCn1c(/C=C/c2ccccc2)nc2ccccc21	11%
O=S(=O)(NCc1ccccc1)c1ccccc1Br	4.19%
CCN(CC)S(=O)(=O)c1ccc2c(c1)nc(CCC(=O)Nc1ccccc1Cc1ccccc1)n2CC	-0.79%
